# Experimental data taken from PubChem BioAssay (NCATS).
# Records with an inconclusive call do not appear. Active and inactive are the calls of the source. Calls follow the shape of the dose curve; as a rule, active = well fitted cell-killing curve with a large enough effect; inconclusive = small, poorly fitted or top-dose-only effect, or effect the other way; inactive = no such curve, though single readings can be large or run the other way.
# Assays:
# [1] = Quantitative High-Throughput drug screen in 47 multiple myeloma cell lines against the NCATS MIPE library collection: H1112_PLB cell viability assay (AID 1918967; also: nearly all actives have a fitted effect of over 30% in size)
# Procedure, shortened: (§1)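 We plated 500 myeloma cells per well, pinned in MIPE 4.0 compounds, and incubated for 48 hours at 37C. ATP was then quantified with CellTiter-Glo, with DMSO and media-only wells defining 100% and 0%.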
# [2] = Quantitative High-Throughput drug screen in 47 multiple myeloma cell lines against the NCATS MIPE library collection: Karpas25_ECACC cell viability assay (AID 1918968; also: nearly all actives have a fitted effect of over 35% in size)
# Procedure, shortened: as §1
# [3] = Quantitative High-Throughput drug screen in 47 multiple myeloma cell lines against the NCATS MIPE library collection: KMS12BM_JCRB cell viability assay (AID 1918971); also: nearly all actives have a fitted effect of over 35% in size
# Procedure, shortened: (§2)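 Myeloma cell lines, 500 cells per well, exposed to MIPE 4.0 library compounds for 48 h at 37C, 5% CO2. Viability from ATP by CellTiter-Glo luminescence; normalised to DMSO (100%) and media-only (0%) wells.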
# [4] = Quantitative High-Throughput drug screen in 47 multiple myeloma cell lines against the NCATS MIPE library collection: KMS12PE_JCRB cell viability assay (AID 1918972); also: nearly all actives have a fitted effect of over 30% in size
# Procedure, shortened: as §2
# [5] = Quantitative High-Throughput drug screen in 47 multiple myeloma cell lines against the NCATS MIPE library collection: KMS20_JCRB cell viability assay (AID 1918973); also: nearly all actives have a fitted effect of over 45% in size
# Procedure, shortened: as §1
# [6] = Quantitative High-Throughput drug screen in 47 multiple myeloma cell lines against the NCATS MIPE library collection: KMS26_JCRB cell viability assay (AID 1918975); also: nearly all actives have a fitted effect of over 45% in size
# Procedure, shortened: as §2
# [7] = Quantitative High-Throughput drug screen in 47 multiple myeloma cell lines against the NCATS MIPE library collection: MMM1_PLB cell viability assay (AID 1918976); also: nearly all actives have a fitted effect of over 35% in size
# Procedure, shortened: (§3)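 500 cells/well per myeloma line exposed to pinned MIPE 4.0 compounds for 48 h at 37 °C, 5% CO2. Viability read as ATP by CellTiter-Glo luminescence, normalised to DMSO-only (100%) and media-only (0%) wells.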
# [8] = Quantitative High-Throughput drug screen in 47 multiple myeloma cell lines against the NCATS MIPE library collection: MOLP8_DSMZ cell viability assay (AID 1918977); also: nearly all actives have a fitted effect of over 45% in size
# Procedure, shortened: as §3
# [9] = Quantitative High-Throughput drug screen in 47 multiple myeloma cell lines against the NCATS MIPE library collection: KMS27_JCRB cell viability assay (AID 1918970); also: nearly all actives have a fitted effect of over 30% in size
# Procedure, shortened: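 CellTiter-Glo luminescence after 48 h drug exposure at 37 °C; 500 cells/well, 1536-well format, pin-tool compound addition; DMSO = 100%, media-only = 0% viability.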
# [10] = Quantitative High-Throughput drug screen in 47 multiple myeloma cell lines against the NCATS MIPE library collection: KMS21BM_JCRB cell viability assay (AID 1918974); conditions: ATP luminescence, 48 h; viability: at 45.8 µM (top of the series) unless noted
# Procedure, shortened: as §1
# Potency is read from the fitted curve at half-maximal effect.
Structure (SMILES),Potency [1],Potency [2],Potency [3],Potency [4],Potency [5],Potency [6],Potency [7],Potency [8],Potency [9],Potency [10]
CC[C@]1(O)C[C@H]2CN(CCc3c([nH]c4ccccc34)[C@@](C(=O)OC)(c3cc4c(cc3OC)N(C=O)[C@H]3[C@@](O)(C(=O)OC)[C@H](OC(C)=O)[C@]5(CC)C=CCN6CC[C@]43[C@@H]65)C2)C1,0.0093 µM (active),0.0105 µM (active),0.0019 µM (active),0.0743 µM (active),0.0148 µM (active),0.0372 µM (active),1.05 µM (active),–,–,–
O=c1oc2cc(O)ccc2s1,inactive,7.43 µM (active),inactive,inactive,inactive,inactive,16.6 µM (active),–,–,–
Cc1cc(=O)oc2cc(O)ccc12,inactive,4.69 µM (active),inactive,inactive,inactive,inactive,0.296 µM (active),inactive,–,–
Cc1cc(C2CCCCC2)n(O)c(=O)c1,13.2 µM (active),3.32 µM (active),8.33 µM (active),11.8 µM (active),11.8 µM (active),10.5 µM (active),14.8 µM (active),4.18 µM (active),5.26 µM (active),–
Oc1ccc(-c2nc(-c3ccc(F)cc3)c(-c3ccncc3)[nH]2)cc1,8.33 µM (active),7.43 µM (active),–,–,–,–,–,–,inactive,–
CC1Cc2ccccc2N1NC(=O)c1ccc(Cl)c(S(N)(=O)=O)c1 (stereo not given),inactive,inactive,inactive,inactive,–,–,–,inactive,inactive,–
Cc1c(C(=O)NN2CCCCC2)nn(-c2ccc(Cl)cc2Cl)c1-c1ccc(Cl)cc1,23.5 µM (active),23.5 µM (active),23.5 µM (active),14.8 µM (active),–,–,20.9 µM (active),–,–,–
Cc1cc2c(s1)Nc1ccccc1N=C2N1CCN(C)CC1,inactive,3.32 µM (active),–,–,inactive,inactive,–,inactive,–,–
CCOc1cc(CC(=O)N[C@@H](CC(C)C)c2ccccc2N2CCCCC2)ccc1C(=O)O,inactive,inactive,–,–,0.59 µM (active),–,–,–,–,–
CCN(CC)C(=S)SSC(=S)N(CC)CC,0.001 µM (active),0.001 µM (active),0.0093 µM (active),–,0.001 µM (active),0.0105 µM (active),0.0187 µM (active),0.0093 µM (active),–,–
Cc1cc(=O)c2c(O)c3c(O)cc(=O)c4c3c3c(cc(O)c1c23)C(C)(C)C=4O,0.59 µM (active),0.264 µM (active),4.69 µM (active),–,0.0187 µM (active),6.62 µM (active),0.372 µM (active),2.64 µM (active),–,4.18 µM (active)
CN(c1nccc(=O)[nH]1)C1CCN(c2nc3ccccc3n2Cc2ccc(F)cc2)CC1,23.5 µM (active),11.8 µM (active),–,inactive,6.62 µM (active),–,–,inactive,–,–
COc1ccc2cc([C@H](C)C(=O)O)ccc2c1,inactive,20.9 µM (active),–,–,–,inactive,16.6 µM (active),inactive,–,–
O=C1c2ccccc2-c2n[nH]c3cccc1c23,inactive,–,–,–,–,–,–,–,2.96 µM (active),–
O=c1c(O)c(-c2ccc(O)cc2O)oc2cc(O)cc(O)c12,inactive,10.5 µM (active),2.09 µM (active),–,–,–,–,inactive,–,–
O=C(NCC1CCCCN1)c1cc(OCC(F)(F)F)ccc1OCC(F)(F)F (stereo not given),8.33 µM (active),9.35 µM (active),–,–,7.43 µM (active),–,–,–,–,–
Cc1ccc(NC(=O)c2ccc(CN3CCN(C)CC3)cc2)cc1Nc1nccc(-c2cccnc2)n1,inactive,23.5 µM (active),–,–,–,–,–,inactive,–,–
C=CCc1cc(OC)c(O)c(C(=O)NCCO)c1,inactive,inactive,–,–,–,inactive,–,–,–,–
COc1cc(Nc2c(C#N)cnc3cc(OCCCN4CCN(C)CC4)c(OC)cc23)c(Cl)cc1Cl,9.35 µM (active),1.05 µM (active),14.8 µM (active),–,1.32 µM (active),18.7 µM (active),20.9 µM (active),–,–,–
Nc1nc(OCc2ccccc2)c2[nH]cnc2n1,inactive,16.6 µM (active),inactive,–,–,–,–,–,–,4.69 µM (active)
O=C1c2c(O)cc(O)cc2OC(c2ccc(O)c(O)c2)C1O (stereo not given),inactive,inactive,–,inactive,–,inactive,–,inactive,–,–
N[C@@H](Cc1cc(I)c(Oc2cc(I)c(O)c(I)c2)c(I)c1)C(=O)O,inactive,inactive,–,–,–,–,2.96 µM (active),–,–,–
CCC(C)(Oc1ccc(C2(c3ccc(OC(C)(CC)C(=O)O)cc3)CCCCC2)cc1)C(=O)O (stereo not given),inactive,13.2 µM (active),–,–,–,–,–,inactive,–,–
Cc1cccc(CN2CCN(C(c3ccccc3)c3ccc(Cl)cc3)CC2)c1 (stereo not given),23.5 µM (active),23.5 µM (active),26.4 µM (active),–,6.62 µM (active),–,20.9 µM (active),–,–,–
COc1cc(C(C)=O)ccc1OCCCN1CCC(c2noc3cc(F)ccc23)CC1,inactive,1.87 µM (active),–,20.9 µM (active),16.6 µM (active),0.0074 µM (active),18.7 µM (active),inactive,–,–
Nc1cc(C(Cl)=C(Cl)Cl)c(S(N)(=O)=O)cc1S(N)(=O)=O,inactive,inactive,–,inactive,–,inactive,–,inactive,–,–
CCN(CC)CCOc1ccc(Cc2ccccc2)cc1,inactive,14.8 µM (active),–,–,inactive,–,–,–,–,–
CCCCC(CC)COC(=O)C(C#N)=C(c1ccccc1)c1ccccc1 (stereo not given),inactive,inactive,–,inactive,inactive,inactive,–,inactive,–,–
